# In the supplement of paper PMC9135407:
# “And” between values parts separate entries of the source, which are not always exact repeats. Equal values may be shown once. Where a name gives a salt, the structure may show the parent alone. Screen size: about 5,800 compounds; about 620 (11%) showed activity. The sample holds actives, similar compounds and a random draw of the others, so the mix is not that of the screen. A number with no mark means an inactive call.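 Rule for the calls: active = score above a cut-off or among the top three wells of a plate; in these data no inactive exceeds 0.85.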
# Tested on: primary human hepatic stellate cells (donor 1)
# Experiment: scaled lipid accumulation score (0 = DMSO-like, 1 = nortriptyline-like); higher = stronger HSC inactivation (lipid re-accumulation), active = hit call of the paper
# Conditions: 48 h
# [1] = library stock concentration: 1 mM
# [2] = library stock concentration: 10 mM
# [3] = library stock concentration: 80 uM
# [4] = library stock concentration: 400 uM
# [5] = library stock concentration: 2 mM
# [6] = library stock concentration: 3.33 mM
smiles,measurement,setting,value
CCCCC[C@H](O)/C=C/[C@@H]1[C@@H](CCCCCCC(=O)O)[C@@H](O)C[C@H]1O [Prostaglandin F1.alpha.],scaled lipid accumulation score,[1],≤ 0
O=P(O)(O)OC1[C@@H](O)[C@H](O)C(O)[C@H](O)[C@@H]1O (stereo partly drawn) [D-myo-Inositol-3-phosphate (sodium salt)],scaled lipid accumulation score,[1],0.009
Cc1nc(N)sc1-c1ccnc(Nc2ccc(N3CCOCC3)cc2)n1 [listing 1 of 3 here],scaled lipid accumulation score,[2],1.02 (active)
Fc1cc(-c2ccnc(Nc3ccc(-n4cnc(N5CCOCC5)n4)cc3)n2)cc(N2CCOCC2)c1,scaled lipid accumulation score,[3],0.394
same,scaled lipid accumulation score,[4],0.734
same,scaled lipid accumulation score,[5],0.178
same,scaled lipid accumulation score,[2],0.442
Cc1ncc(-c2ccnc(Nc3ccc(S(C)(=O)=O)cc3)n2)n1C(C)C,scaled lipid accumulation score,[3],0.708
same,scaled lipid accumulation score,[4],0.763
same,scaled lipid accumulation score,[5],0.527
same,scaled lipid accumulation score,[6],0.078
same,scaled lipid accumulation score,[2],0.329 and 0.334
Cc1nc(N)sc1-c1ccnc(Nc2ccc(N3CCOCC3)cc2)n1 [listing 2 of 3 here],scaled lipid accumulation score,[2],1.07 (active)
Cc1nc(N)sc1-c1ccnc(Nc2ccc(N3CCOCC3)cc2)n1 [listing 3 of 3 here],scaled lipid accumulation score,[4],≤ -0.005
same,scaled lipid accumulation score,[5],≤ -0.005
same,scaled lipid accumulation score,[6],≤ 0
C[C@@H](O)[C@@H]1NC(=O)[C@H](CCCCN)NC(=O)[C@@H](Cc2c[nH]c3ccccc23)NC(=O)[C@H](Cc2ccccc2)NC(=O)[C@@H](NC(=O)[C@H](N)Cc2ccccc2)CSSC[C@@H](C(=O)N[C@H](CO)[C@@H](C)O)NC1=O [Octreotide],scaled lipid accumulation score,[5],0.006
CC(=O)O/N=C1/C(c2c(O)[nH]c3cc(Br)ccc23)=Nc2ccccc21 [GSK-3 Inhibitor X],scaled lipid accumulation score,[6],≤ 0
O=C1C[C@@H]2[C@@H](CC[C@@H](O)CCc3ccccc3)[C@H](O)C[C@@H]2O1 [Latanoprost Lactone Diol],scaled lipid accumulation score,[1],0.003
O=C(CCCCCCCCCCCCC1CCCC1)Nc1ccc(S(=O)(=O)c2ccc(NC(=O)CCCCCCCCCCCCC3CCCC3)cc2)cc1 [Chaulmosulfone],scaled lipid accumulation score,[2],≤ -0.027
COc1cc2c(Oc3ccc4[nH]c(C)cc4c3F)ncnc2cc1OCCCN1CCCC1 [Cediranib (AZD2171)] [listing 1 of 2 here],scaled lipid accumulation score,[2],0.678
Cc1cc2c(F)c(Oc3ncnn4cc(OC[C@@H](C)O)c(C)c34)ccc2[nH]1 [Brivanib],scaled lipid accumulation score,[3],≤ -0.009
same,scaled lipid accumulation score,[4],≤ -0.009
same,scaled lipid accumulation score,[5],≤ -0.009
same,scaled lipid accumulation score,[2],≤ -0.009
Cc1cc2c(F)c(Oc3ncnn4cc(OC[C@@H](C)O)c(C)c34)ccc2[nH]1,scaled lipid accumulation score,[6],0.023
same,scaled lipid accumulation score,[2],≤ 0
Cc1cc2c(F)c(Oc3ncnn4cc(OC[C@@H](C)OC(=O)[C@H](C)N)c(C)c34)ccc2[nH]1,scaled lipid accumulation score,[6],≤ 0
same,scaled lipid accumulation score,[2],≤ 0
COc1cc2c(Oc3ccc4[nH]c(C)cc4c3F)ncnc2cc1OCCCN1CCCC1 [Cediranib] [listing 1 of 2 here],scaled lipid accumulation score,[3],0.077
same,scaled lipid accumulation score,[4],0.464
same,scaled lipid accumulation score,[2],0.693
COc1cc2c(Oc3ccc4[nH]c(C)cc4c3F)ncnc2cc1OCCCN1CCCC1 [Cediranib] [listing 2 of 2 here],scaled lipid accumulation score,[5],1.06 (active)
COc1cc2c(Oc3ccc4[nH]c(C)cc4c3F)ncnc2cc1OCCCN1CCCC1 [Cediranib (AZD2171)] [listing 2 of 2 here],scaled lipid accumulation score,[6],1.1 (active)
CCCCCCCC/C=C\CCCCCC(=O)O [cis-7-Hexadecenoic Acid],scaled lipid accumulation score,[1],≤ 0
COC(=O)C(C)(N)Cc1ccc(O)cc1 (racemic) [alpha-Methyl-DL-tyrosine methyl ester hydrochloride],scaled lipid accumulation score,[2],≤ -0.019
CN1CCC(CNc2ccc3ncc(-c4cccc(OC(F)(F)F)c4)n3n2)CC1 [listing 1 of 2 here],scaled lipid accumulation score,[5],1.4 (active)
CN1CCC(CNc2ccc3ncc(-c4cccc(OC(F)(F)F)c4)n3n2)CC1 [listing 2 of 2 here],scaled lipid accumulation score,[3],0.117
same,scaled lipid accumulation score,[4],0.23
same,scaled lipid accumulation score,[2],0.47
CN1CCC(CNc2ccc3ncc(-c4cccc(OC(F)(F)F)c4)n3n2)CC1 [SGI-1776 free base],scaled lipid accumulation score,[6],0.774
same,scaled lipid accumulation score,[2],0.181
CCCCC/C=C\C/C=C\C/C=C\C/C=C\CCCC(=O)NC[C@]1(C)CCC[C@]2(C)c3ccc(C(C)C)cc3CC[C@@H]12 [Arachidonic Acid Leelamide],scaled lipid accumulation score,[1],0.002
CCCCCCCCCCCCCCCC(=O)NC(CO)CO [Palmitoyl Serinol],scaled lipid accumulation score,[1],0.026
O=C(Nc1ccncc1)Nc1c(Cl)cc(Cl)cc1Cl [Rho Kinase Inhibitor II],scaled lipid accumulation score,[6],≤ 0
Cc1cc(C)c(Nc2ccnc(Nc3ccc(C#N)cc3)n2)c(C)c1 [Dapivirine (TMC120)] [listing 1 of 2 here],scaled lipid accumulation score,[2],1.08 (active)
Cc1cc(C)c(Nc2ccnc(Nc3ccc(C#N)cc3)n2)c(C)c1 [Dapivirine (TMC120)] [listing 2 of 2 here],scaled lipid accumulation score,[6],0.243
Cc1cc(/C=C/C#N)cc(C)c1Nc1ccnc(Nc2ccc(C#N)cc2)n1 [Rilpivirine],scaled lipid accumulation score,[6],≤ -0.009
same,scaled lipid accumulation score,[2],≤ 0
Cc1ccccc1-c1cccc(N2CCC(N3CCN(C)C(C)C3)CC2)c1 (stereo not given),scaled lipid accumulation score,[2],1.05 (active)
O=C(O)CCC/C=C\C[C@@H]1[C@@H](/C=C/[C@H](O)CCc2ccccc2)[C@H](O)C[C@@H]1O [15(R)-17-phenyl trinor Prostaglandin F2.alpha.],scaled lipid accumulation score,[1],≤ 0
CN(Cc1ccccc1)C(=O)[C@H](Cc1ccc2ccccc2c1)NC(=O)[C@@H]1C[C@@H](O)CN1C(=O)c1cn(C)c2ccccc12,scaled lipid accumulation score,[2],0.019
CN(Cc1ccccc1)C(=O)[C@H](Cc1ccc2ccccc2c1)NC(=O)[C@@H]1CCCN1C(=O)Nc1ccccc1[N+](=O)[O-],scaled lipid accumulation score,[2],0.005
CNC(=O)[C@@H](Cc1ccccc1)N(C)C(=O)[C@@H](Cc1ccc2ccccc2c1)N(C)C(=O)/C=C/CC(C)(C)N.CNC(=O)[C@@H](Cc1ccccc1)N(C)C(=O)[C@@H](Cc1ccc2ccccc2c1)N(C)C(=O)/C=C/CC(C)(C)N.O=C(O)/C=C/C(=O)O [Tabimorelin],scaled lipid accumulation score,[2],1.3 (active)
CCCCCCCCCCCCC/C=C/[C@@H](O)[C@H](CO)NC(=O)CCCCCCCCCCCCCCC [C16 Ceramide],scaled lipid accumulation score,[1],≤ -0.021
C[n+]1cc2c3c(ccc2c2ccc4cc5c(cc4c21)OCO5)OCO3 [Sanguinarine],scaled lipid accumulation score,,0.869 (active)
COc1ccc2cc3[n+](cc2c1OC)CCc1cc2c(cc1-3)OCO2 [Berberine HCl],scaled lipid accumulation score,[6],≤ 0
same,scaled lipid accumulation score,[2],≤ 0
C[n+]1cc2c3c(ccc2c2ccc4cc5c(cc4c21)OCO5)OCO3 [Sanguinarine sulfate],scaled lipid accumulation score,library stock concentration: 4.7 mM,0.693
same,scaled lipid accumulation score,[2],0.287
COc1ccc2cc3[n+](cc2c1OC)CCc1cc2c(cc1-3)OCO2 [Berberine chloride],scaled lipid accumulation score,,≤ 0
same,scaled lipid accumulation score,[2],≤ 0
C[n+]1cc2c3c(ccc2c2ccc4cc5c(cc4c21)OCO5)OCO3 [Sanguinarine chloride],scaled lipid accumulation score,[2],0.196
CC#CCC(C)C(=O)/C=C/[C@@H]1[C@H]2C/C(=C/CCCC(=O)O)C[C@H]2C[C@H]1O (stereo not given in full) [15-keto Iloprost],scaled lipid accumulation score,[1],≤ 0
CC(C)OC(=O)CCC/C=C\C[C@@H]1[C@@H](/C=C/C(=O)COc2cccc(C(F)(F)F)c2)[C@H](O)C[C@@H]1O [15-keto Fluprostenol isopropyl ester],scaled lipid accumulation score,[1],≤ 0
CC1CC2C3CCC4=CC(=O)C=CC4(C)C3(F)C(O)CC2(C)C1C(=O)CO (stereo not given),scaled lipid accumulation score,[2],≤ 0
COc1cc2ncnc(Nc3ccc(F)c(Cl)c3)c2cc1NC(=O)C=CCN1CCCCC1 [listing 1 of 2 here],scaled lipid accumulation score,[5],0.903 (active)
same,scaled lipid accumulation score,[2],1.47 (active)
COc1cc2ncnc(Nc3ccc(F)c(Cl)c3)c2cc1NC(=O)/C=C/CN1CCCCC1,scaled lipid accumulation score,[3],≤ -0.016
same,scaled lipid accumulation score,[4],0.274
same,scaled lipid accumulation score,[2],0.219
COc1cc2ncnc(Nc3ccc(F)c(Cl)c3)c2cc1NC(=O)C=CCN1CCCCC1 [listing 2 of 2 here],scaled lipid accumulation score,[6],1.08 (active)
CNC(=O)CN1CCC(Oc2cc3c(Nc4cccc(Cl)c4F)ncnc3cc2OC)CC1 [AZD8931 (Sapitinib)],scaled lipid accumulation score,[6],0.28
same,scaled lipid accumulation score,[2],0.713
O=C1/C(=C/c2cccs2)CCC/C1=C\c1cccs1,scaled lipid accumulation score,[2],≤ 0
CC(=O)N1CCN(c2ccc(OCC3COC(Cn4ccnc4)(c4ccc(Cl)cc4Cl)O3)cc2)CC1 (stereo not given),scaled lipid accumulation score,[2],0.048
CC(=O)N1CCN(c2ccc(OCC3COC(Cn4ccnc4)(c4ccc(Cl)cc4Cl)O3)cc2)CC1 (stereo not given) [Ketoconazole],scaled lipid accumulation score,,0.131
same,scaled lipid accumulation score,[6],0.086
CC(=O)Oc1c(C)c(C)c2c(c1C)CCC(C)(CCCC(C)CCCC(C)CCCC(C)C)O2 (stereo not drawn) [Alpha-tochopheryl acetate],scaled lipid accumulation score,[2],0.117
O=C1NC(=O)c2c1c1c3ccccc3[nH]c1n1cncc21 [Isogranulatimide],scaled lipid accumulation score,[6],≤ 0
CCCCC[C@H](O)/C=C/[C@@H]1[C@@H](C/C=C\CCCC(=O)OC(C)C)[C@@H](O)C[C@H]1O [Prostaglandin F2.alpha. isopropyl ester],scaled lipid accumulation score,[1],≤ 0
O=C(O)CC/C=C\C[C@H]1CO[C@@H](c2ccccc2Cl)O[C@H]1c1ccccc1O,scaled lipid accumulation score,[2],≤ 0
C=C1/C(=C\C=C2/CCC[C@]3(C)[C@@H]([C@H](C)CCCC(C)(C)O)CC[C@@H]23)C[C@@H](O)C[C@@H]1O,scaled lipid accumulation score,[2],≤ 0
C=C1/C(=C\C=C2/CCC[C@]3(C)[C@@H]([C@H](C)CCCC(C)(C)O)CC[C@@H]23)C[C@@H](O)C[C@@H]1O [Calcitriol],scaled lipid accumulation score,[6],≤ 0
same,scaled lipid accumulation score,library stock concentration: 4.8 mM,0.018
same,scaled lipid accumulation score,[2],≤ 0
C=C1/C(=C\C=C2/CCC[C@]3(C)[C@@H]([C@H](C)CCCC(C)C)CC[C@@H]23)C[C@@H](O)C[C@@H]1O [Alfacalcidol],scaled lipid accumulation score,[6],≤ 0
same,scaled lipid accumulation score,library stock concentration: 5 mM,≤ -0.006
"C=C1/C(=C\C=C2/CCC[C@]3(C)[C@@H]([C@H](C)CCCC(C)(C)O)CC[C@@H]23)C[C@@H](O)C[C@@H]1O [1?,25-Dihydroxyvitamin D3]",scaled lipid accumulation score,[1],0.004
C=C1C(=CC=C2CCC[C@]3(C)[C@@H]([C@H](C)CCCC(C)C)CC[C@@H]23)C[C@@H](O)C[C@@H]1O [Alfacalcidol],scaled lipid accumulation score,[2],1.03 (active)
